According to the supplement of paper PMC10849652:
Of roughly 7,900 targets only a part is listed; those with a hit were picked by preference. About 0.6% of all pairs of compound and target were hits.

Legend:
Experiment in all cases: log2 fold change, soluble protein after heating vs DMSO (PISA); higher = thermal stabilisation; K562 cells, 10 uM, 30 min; active = over 0.2 and 3.5 SD of the protein, either way, in both replicates (recomputed)
[1] = compound: Cc1ccc(NC(=O)c2ccc(CN3CC[C@H](N(C)C)C3)c(C(F)(F)F)c2)cc1Nc1nccc(-c2cncnc2)n1 [bafetinib]
Outline: (§1)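 Values are thermal stability changes relative to control samples and are taken from duplicates. They are stated as log2 fold changes. Before quantification by TMTpro 16plex LC-MS/MS with equalised channel sums, K562 cells at 2×10^6 cells/mL were treated with 10 μM compound for 30 min, heated in aliquots for 3 min across 48°C-58°C, pooled, extracted in PBS with 0.5% NP-40 at 4°C, and centrifuged at 21,000xg for 90 min to give the soluble supernatant.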

[2] = compound: Cc1cccc(CC(=O)N2CCc3c2ccc(-c2cn(C)c4ncnc(N)c24)c3F)n1
Outline: as §1

[3] = compound: Cc1cn(-c2cc(NC(=O)c3ccc(C)c(Nc4nccc(-c5cccnc5)n4)c3)cc(C(F)(F)F)c2)cn1 [nilotinib]
Outline: as §1

[4] = compound: Cc1nc(Nc2n[nH]c3c2CN(C(=O)N[C@H](CN(C)C)c2ccccc2)C3(C)C)c2sccc2n1
Outline: as §1

[5] = compound: Cc1nc(Nc2ncc(C(=O)Nc3c(C)cccc3Cl)s2)cc(N2CCN(CCO)CC2)n1 [dasatinib]
Outline: as §1

[6] = compound: Cc1ncc(-c2ccnc(Nc3ccc(S(C)(=O)=O)cc3)n2)n1C(C)C
Outline: as §1

[7] = compound: Cn1cc(-c2ccc3c(c2)CCN3C(=O)Cc2cccc(C(F)(F)F)c2)c2c(N)ncnc21
Outline: as §1

[8] = compound: Cn1cc(-c2ccc3nnc(C(F)(F)c4ccc5ncccc5c4)n3n2)cn1
Outline: as §1

[9] = compound: Cn1cncc1[C@@](N)(c1ccc(Cl)cc1)c1ccc2c(c1)c(-c1cccc(Cl)c1)cc(=O)n2C [tipifarnib]
Outline: as §1

[10] = compound: FC(F)(F)c1ccc(/C=C/c2nc(COc3ccc(CCCCn4ccnn4)cc3)co2)cc1 [mubritinib]
Outline: as §1

[11] = compound: NC(=O)Nc1cc(-c2cccc(F)c2)sc1C(=O)N[C@H]1CCCNC1
Outline: as §1

[12] = compound: NC(=O)c1cnc(N[C@@H]2CCCC[C@@H]2N)nc1Nc1cccc(-n2nccn2)c1
Outline: as §1

[13] = compound: NC1(c2ccc(-c3nc4ccn5c(=O)[nH]nc5c4cc3-c3ccccc3)cc2)CCC1
Outline: as §1

[14] = compound: NCC(=O)Nc1ccc(-n2nc(C(F)(F)F)cc2-c2ccc3c(ccc4ccccc43)c2)cc1
Outline: as §1

[15] = compound: Nc1ccccc1NC(=O)c1ccc(CNC(=O)OCc2cccnc2)cc1 [entinostat]
Outline: as §1

[16] = compound: O=C(CCCCCCC(=O)Nc1ccccc1)NO [vorinostat]
Outline: as §1

[17] = compound: O=C(CCCCCCNC(=O)c1cnc(N(c2ccccc2)c2ccccc2Cl)nc1)NO [citarinostat]
Outline: as §1

[18] = compound: O=C(O)c1ccc2c(c1)nc(Nc1cccc(Cl)c1)c1ccncc12 [silmitasertib]
Outline: as §1

[19] = compound: O=C1NC(=O)C(c2cnc3ccccn23)=C1c1cn2c3c(cc(F)cc13)CN(C(=O)N1CCCCC1)CC2
Outline: as §1

[20] = compound: c1cc(OCCN2CCCCC2)cc(-c2n[nH]c3ccc(-c4nnc[nH]4)cc23)c1
Outline: as §1

Measured: log2 fold change

REL (UniProt Q04864)
Sequence of UniProt Q04864 (Q04864 whole entry, looked up): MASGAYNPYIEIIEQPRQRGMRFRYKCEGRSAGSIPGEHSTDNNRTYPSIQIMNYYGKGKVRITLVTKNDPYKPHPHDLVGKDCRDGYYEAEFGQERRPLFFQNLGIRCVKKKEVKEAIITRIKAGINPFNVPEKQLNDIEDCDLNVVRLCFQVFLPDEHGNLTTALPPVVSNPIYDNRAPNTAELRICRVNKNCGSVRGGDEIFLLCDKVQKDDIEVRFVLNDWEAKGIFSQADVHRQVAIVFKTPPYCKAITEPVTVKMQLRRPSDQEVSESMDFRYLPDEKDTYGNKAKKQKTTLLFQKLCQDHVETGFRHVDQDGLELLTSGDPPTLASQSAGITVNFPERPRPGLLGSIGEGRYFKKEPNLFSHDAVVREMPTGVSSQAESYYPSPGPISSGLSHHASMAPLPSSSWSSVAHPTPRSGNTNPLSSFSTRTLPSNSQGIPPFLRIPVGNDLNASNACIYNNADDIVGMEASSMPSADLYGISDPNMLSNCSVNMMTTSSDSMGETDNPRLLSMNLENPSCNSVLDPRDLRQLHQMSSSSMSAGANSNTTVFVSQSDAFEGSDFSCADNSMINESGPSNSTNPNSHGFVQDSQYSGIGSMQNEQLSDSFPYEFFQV
active: [4] -0.438
inactive: [1] -0.185 | [2] 0.03 | [3] -0.094 | [5] -0.115 | [6] -0.018 | [7] 0.013 | [8] 0.059 | [9] -0.011 | [10] 0.034 | [11] -0.053 | [12] -0.131 | [13] -0.108 | [14] 0.028 | [15] -0.007 | [16] -0.122 | [17] 0.053 | [18] 0.053 | [19] -0.054 | [20] -0.09

RBM8A (UniProt Q9Y5S9)
inactive: [1] -0.013 | [2] -0.014 | [3] -0.047 | [4] -0.063 | [5] 0.001 | [6] 0.126 | [7] -0.02 | [8] 0.065 | [9] 0.019 | [10] 0.013 | [11] -0.044 | [12] 0.075 | [13] -0.045 | [14] -0.068 | [15] 0.037 | [16] -0.025 | [17] 0.03 | [18] 0.011 | [19] -0.019 | [20] -0.076

RARS2 (UniProt Q5T160)
Sequence of UniProt Q5T160 (Q5T160 whole entry, looked up): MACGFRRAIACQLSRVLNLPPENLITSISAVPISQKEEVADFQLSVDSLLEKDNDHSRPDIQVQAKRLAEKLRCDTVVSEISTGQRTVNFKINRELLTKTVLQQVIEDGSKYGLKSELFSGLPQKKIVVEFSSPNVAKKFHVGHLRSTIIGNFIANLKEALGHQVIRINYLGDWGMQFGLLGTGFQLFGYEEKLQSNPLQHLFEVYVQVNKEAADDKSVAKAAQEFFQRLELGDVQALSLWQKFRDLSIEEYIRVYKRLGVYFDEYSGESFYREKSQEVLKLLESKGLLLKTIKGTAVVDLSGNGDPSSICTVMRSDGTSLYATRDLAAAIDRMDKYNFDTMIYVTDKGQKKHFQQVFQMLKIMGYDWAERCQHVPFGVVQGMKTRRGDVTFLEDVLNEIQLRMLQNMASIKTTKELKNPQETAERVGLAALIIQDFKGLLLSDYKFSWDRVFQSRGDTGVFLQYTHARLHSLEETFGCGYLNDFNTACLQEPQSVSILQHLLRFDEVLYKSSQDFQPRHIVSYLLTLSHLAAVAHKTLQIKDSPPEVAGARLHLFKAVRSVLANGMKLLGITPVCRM
inactive: [1] -0.148 | [2] 0.104 | [3] -0.039 | [4] 0.019 | [5] -0.023 | [6] -0.006 | [7] 0.061 | [8] 0.012 | [9] -0.008 | [10] 0.075 | [11] 0.042 | [12] -0.035 | [13] -0.182 | [14] -0.043 | [15] 0.03 | [16] 0.029 | [17] 0.048 | [18] 0.006 | [19] -0.022 | [20] -0.053

RABGAP1L isoform 3 (UniProt Q5R372)
inactive: [1] -0.045 | [2] 0.024 | [3] -0.031 | [4] -0.001 | [5] -0.038 | [6] -0.037 | [7] -0.005 | [8] 0.013 | [9] 0.016 | [10] -0.001 | [11] -0.012 | [12] -0.012 | [13] -0.05 | [14] 0.036 | [15] 0.016 | [16] 0.025 | [17] 0.06 | [18] 0.019 | [19] 0.073 | [20] -0.011

RAB5IF isoform 5 (UniProt Q9BUV8)
Sequence of UniProt Q9BUV8 (Q9BUV8 whole entry, looked up): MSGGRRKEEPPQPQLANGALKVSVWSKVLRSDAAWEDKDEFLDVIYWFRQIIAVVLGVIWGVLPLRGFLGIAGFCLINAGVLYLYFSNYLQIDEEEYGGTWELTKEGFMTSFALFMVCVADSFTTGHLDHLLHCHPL
inactive: [1] 0.034 | [2] -0.01 | [3] -0.042 | [4] -0.011 | [5] 0.062 | [6] -0.051 | [7] -0.054 | [8] 0 | [9] -0.013 | [10] 0.079 | [11] 0.008 | [12] 0.103 | [13] 0.003 | [14] -0.107 | [15] 0.007 | [16] -0.019 | [17] 0.225 | [18] -0.032 | [19] 0.168 | [20] 0.047

RAB8B (UniProt Q92930)
inactive: [1] -0.008 | [2] 0.085 | [3] 0.059 | [4] -0.036 | [5] 0.015 | [6] -0.043 | [7] 0.031 | [8] -0.016 | [9] -0.088 | [10] -0.062 | [11] 0.203 | [12] 0.017 | [13] -0.053 | [14] 0.2 | [15] 0.116 | [16] 0.073 | [17] 0.03 | [18] -0.049 | [19] -0.013 | [20] 0.093

RAP1GDS1 isoform 5 (UniProt P52306)
Sequence of UniProt P52306 (P52306 whole entry, looked up): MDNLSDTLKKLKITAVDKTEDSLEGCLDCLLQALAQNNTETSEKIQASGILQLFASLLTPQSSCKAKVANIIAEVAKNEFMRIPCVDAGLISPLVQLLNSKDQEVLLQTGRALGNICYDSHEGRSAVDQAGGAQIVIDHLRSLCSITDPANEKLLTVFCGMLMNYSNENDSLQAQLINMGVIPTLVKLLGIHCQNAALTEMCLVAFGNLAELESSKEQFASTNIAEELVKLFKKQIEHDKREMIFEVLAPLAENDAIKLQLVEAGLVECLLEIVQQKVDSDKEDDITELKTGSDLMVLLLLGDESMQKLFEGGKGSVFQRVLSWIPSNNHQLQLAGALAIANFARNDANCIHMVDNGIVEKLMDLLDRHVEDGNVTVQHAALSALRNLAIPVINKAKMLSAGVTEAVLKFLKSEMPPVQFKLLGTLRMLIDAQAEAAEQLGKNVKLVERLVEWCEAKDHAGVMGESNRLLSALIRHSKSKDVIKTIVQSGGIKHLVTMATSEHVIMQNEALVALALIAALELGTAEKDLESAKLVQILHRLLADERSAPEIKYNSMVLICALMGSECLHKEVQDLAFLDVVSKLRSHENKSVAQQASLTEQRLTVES
inactive: [1] 0.097 | [2] 0.07 | [3] -0.077 | [4] -0.105 | [5] -0.083 | [6] 0.042 | [7] -0.005 | [8] 0.03 | [9] -0.041 | [10] 0.026 | [11] -0.059 | [12] -0.069 | [13] -0.181 | [14] -0.117 | [15] 0.027 | [16] 0.119 | [17] 0.2 | [18] 0.087 | [19] -0.049 | [20] -0.002

RAC3 (UniProt P60763)
inactive: [1] 0.015 | [2] -0.221 | [3] 0.03 | [4] 0.036 | [5] -0.169 | [6] -0.016 | [7] 0.107 | [8] 0.064 | [9] 0.03 | [10] -0.008 | [11] -0.142 | [12] 0.067 | [13] 0.058 | [14] -0.002 | [15] -0.14 | [16] -0.037 | [17] -0.007 | [18] 0.016 | [19] -0.083 | [20] 0.176

RSRC1 (UniProt Q96IZ7)
inactive: [1] 0.042 | [2] -0.05 | [3] 0.06 | [5] 0.028 | [6] -0.024 | [7] 0.003 | [8] -0.021 | [9] 0.038 | [10] 0.012 | [11] -0.019 | [12] 0.162 | [13] -0.005 | [14] -0.013 | [15] -0.04 | [16] 0.022 | [17] 0.049 | [19] -0.029 | [20] -0.123
active: [4] -2.01 | [18] -0.275

RBIS (UniProt Q8N0T1)
Sequence of UniProt Q8N0T1 (Q8N0T1 whole entry, looked up): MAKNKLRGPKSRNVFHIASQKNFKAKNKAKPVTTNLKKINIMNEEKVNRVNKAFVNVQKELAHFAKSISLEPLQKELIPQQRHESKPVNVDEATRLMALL
inactive: [1] 0.012 | [2] -0.058 | [3] -0.058 | [4] 0.101 | [5] 0.008 | [6] -0.079 | [7] 0.023 | [8] 0.004 | [9] -0.02 | [10] 0.021 | [11] -0.021 | [12] -0.029 | [13] 0.02 | [14] 0.02 | [15] 0.019 | [16] 0.014 | [17] 0.092 | [18] -0.009 | [19] -0.002 | [20] -0.078

RPS2 (UniProt P15880)
inactive: [1] 0.284 | [2] 0 | [3] 0 | [4] 0.198 | [5] 0.13 | [6] -0.035 | [7] -0.216 | [8] -0.105 | [9] 0.077 | [10] -0.095 | [11] 0.035 | [12] 0.081 | [13] 0.195 | [14] 0.089 | [15] -0.036 | [16] 0.001 | [17] -0.079 | [18] 0.01 | [19] 0.086 | [20] -0.189

RABGGTA (UniProt Q92696)
Sequence of UniProt Q92696 (Q92696 whole entry, looked up): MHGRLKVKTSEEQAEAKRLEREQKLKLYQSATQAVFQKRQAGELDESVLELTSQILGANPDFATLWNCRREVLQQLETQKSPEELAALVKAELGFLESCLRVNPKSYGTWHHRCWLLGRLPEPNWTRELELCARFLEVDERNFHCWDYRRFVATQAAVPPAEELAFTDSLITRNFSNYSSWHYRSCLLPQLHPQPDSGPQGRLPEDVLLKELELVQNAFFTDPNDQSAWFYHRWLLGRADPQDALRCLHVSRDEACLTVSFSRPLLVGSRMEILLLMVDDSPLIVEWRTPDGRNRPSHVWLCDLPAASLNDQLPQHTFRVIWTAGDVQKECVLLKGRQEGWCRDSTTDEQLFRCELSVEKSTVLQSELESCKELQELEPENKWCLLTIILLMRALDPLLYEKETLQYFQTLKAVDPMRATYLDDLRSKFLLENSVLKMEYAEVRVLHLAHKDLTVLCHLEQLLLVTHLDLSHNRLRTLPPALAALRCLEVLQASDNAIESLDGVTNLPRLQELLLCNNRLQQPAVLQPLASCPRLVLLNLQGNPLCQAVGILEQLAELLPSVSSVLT
active: [13] -0.257
inactive: [1] -0.019 | [2] 0.027 | [3] 0.033 | [4] -0.088 | [5] 0.076 | [6] -0.076 | [7] 0.089 | [8] -0.015 | [9] 0.08 | [10] 0.002 | [11] 0.034 | [12] -0.008 | [14] 0.051 | [15] -0.05 | [16] 0.005 | [17] 0.038 | [18] 0.008 | [19] 0.003 | [20] 0.027

SACM1L (UniProt Q9NTJ5)
Sequence of UniProt Q9NTJ5 (Q9NTJ5 whole entry, looked up): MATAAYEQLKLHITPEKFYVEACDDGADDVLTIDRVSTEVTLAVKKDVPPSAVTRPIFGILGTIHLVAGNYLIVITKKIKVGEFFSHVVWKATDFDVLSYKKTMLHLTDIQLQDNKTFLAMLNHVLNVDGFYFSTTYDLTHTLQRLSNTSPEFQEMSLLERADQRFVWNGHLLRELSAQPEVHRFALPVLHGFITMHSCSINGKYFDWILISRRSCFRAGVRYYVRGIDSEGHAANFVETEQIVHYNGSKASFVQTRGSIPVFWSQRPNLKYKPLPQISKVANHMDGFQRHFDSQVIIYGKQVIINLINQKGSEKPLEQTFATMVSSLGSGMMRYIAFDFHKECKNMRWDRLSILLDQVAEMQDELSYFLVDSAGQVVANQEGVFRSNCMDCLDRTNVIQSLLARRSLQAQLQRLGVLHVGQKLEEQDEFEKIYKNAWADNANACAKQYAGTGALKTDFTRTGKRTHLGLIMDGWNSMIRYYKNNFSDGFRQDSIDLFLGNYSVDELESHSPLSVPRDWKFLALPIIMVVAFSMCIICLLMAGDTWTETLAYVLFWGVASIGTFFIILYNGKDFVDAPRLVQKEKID
inactive: [1] -0.011 | [2] -0.022 | [3] 0.044 | [4] -0.002 | [5] 0.012 | [6] 0.012 | [7] -0.009 | [8] 0 | [9] -0.024 | [10] -0.002 | [11] -0.045 | [12] 0 | [13] -0.102 | [14] -0.083 | [15] 0.016 | [16] 0.006 | [17] 0.044 | [18] 0.034 | [19] -0.068 | [20] -0.017

SELENOH (UniProt Q8IZQ5)
Sequence of UniProt Q8IZQ5 (Q8IZQ5 whole entry, looked up): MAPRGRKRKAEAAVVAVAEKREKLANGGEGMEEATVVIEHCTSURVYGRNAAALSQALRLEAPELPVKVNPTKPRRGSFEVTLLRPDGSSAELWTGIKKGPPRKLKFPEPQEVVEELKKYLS
inactive: [1] 0.042 | [2] 0.21 | [3] -0.02 | [4] 0.011 | [5] 0.076 | [6] 0.012 | [7] -0.039 | [8] 0.036 | [9] -0.01 | [10] -0.009 | [11] 0.227 | [12] 0.194 | [13] 0.011 | [14] 0.049 | [15] 0.066 | [16] -0.007 | [17] 0.067 | [18] 0.011 | [19] 0.038 | [20] 0.053

REEP4 (UniProt Q9H6H4)
inactive: [1] 0.021 | [2] 0.127 | [3] -0.017 | [4] -0.077 | [5] -0.079 | [6] 0.067 | [7] -0.052 | [8] -0.056 | [9] -0.109 | [10] -0.04 | [11] 0.002 | [12] -0.032 | [13] -0.012 | [14] 0.084 | [15] 0.027 | [16] 0.088 | [17] 0.048 | [18] 0.027 | [19] 0.097 | [20] -0.059

SIDT2 isoform 2 (UniProt Q8NBJ9)
Sequence of UniProt Q8NBJ9 (Q8NBJ9 whole entry, looked up): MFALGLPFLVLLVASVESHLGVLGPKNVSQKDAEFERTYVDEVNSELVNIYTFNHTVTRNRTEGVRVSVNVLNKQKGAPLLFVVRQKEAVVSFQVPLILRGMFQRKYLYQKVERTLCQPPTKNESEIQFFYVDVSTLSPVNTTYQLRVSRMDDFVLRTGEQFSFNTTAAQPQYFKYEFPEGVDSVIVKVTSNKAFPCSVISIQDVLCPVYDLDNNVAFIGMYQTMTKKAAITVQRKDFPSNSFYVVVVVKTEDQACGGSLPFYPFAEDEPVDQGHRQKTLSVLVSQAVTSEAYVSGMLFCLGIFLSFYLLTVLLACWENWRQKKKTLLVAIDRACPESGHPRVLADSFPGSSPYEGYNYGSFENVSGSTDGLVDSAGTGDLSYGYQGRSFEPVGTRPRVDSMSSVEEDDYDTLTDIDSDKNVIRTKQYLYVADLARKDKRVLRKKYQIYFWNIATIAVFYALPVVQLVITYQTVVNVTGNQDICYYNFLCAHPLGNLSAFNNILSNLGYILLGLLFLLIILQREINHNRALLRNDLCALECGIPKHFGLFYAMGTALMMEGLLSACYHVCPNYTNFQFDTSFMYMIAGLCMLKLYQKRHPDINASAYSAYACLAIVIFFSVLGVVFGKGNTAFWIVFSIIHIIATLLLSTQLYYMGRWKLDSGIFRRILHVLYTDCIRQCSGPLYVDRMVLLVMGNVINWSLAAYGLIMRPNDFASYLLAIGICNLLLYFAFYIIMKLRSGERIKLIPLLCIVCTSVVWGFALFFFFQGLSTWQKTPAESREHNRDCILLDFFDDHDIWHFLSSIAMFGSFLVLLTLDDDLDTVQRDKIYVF
inactive: [1] -0.24 | [2] -0.025 | [3] -0.005 | [4] 0.104 | [5] 0.041 | [6] 0.025 | [7] -0.003 | [8] 0.038 | [9] 0.073 | [10] -0.001 | [11] 0.057 | [12] -0.01 | [13] -0.086 | [14] 0.297 | [15] -0.064 | [16] -0.107 | [17] 0.002 | [18] -0.067 | [19] 0.029 | [20] 0.108
